# Bioassay records as filed in PubChem.
# AmpC inh no detg – qHTS Inhibitors of AmpC Beta-Lactamase (assay without detergent). P00811. AmpC nitrocefin hydrolysis, absorbance 480 nm, 0.0001% Triton. Potency, µM (titrated, usually from 57.1 µM), without a hit: top-dose activity change, negative = inhibition, hits mostly inhibitors. 0.52% of 330,000 active. AID 485341, 2010;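 note: plate controls were no compound for no effect and no enzyme for full effect; nearly all actives have a fitted effect of over 20% in size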
# Target sequence (P00811 whole entry, looked up): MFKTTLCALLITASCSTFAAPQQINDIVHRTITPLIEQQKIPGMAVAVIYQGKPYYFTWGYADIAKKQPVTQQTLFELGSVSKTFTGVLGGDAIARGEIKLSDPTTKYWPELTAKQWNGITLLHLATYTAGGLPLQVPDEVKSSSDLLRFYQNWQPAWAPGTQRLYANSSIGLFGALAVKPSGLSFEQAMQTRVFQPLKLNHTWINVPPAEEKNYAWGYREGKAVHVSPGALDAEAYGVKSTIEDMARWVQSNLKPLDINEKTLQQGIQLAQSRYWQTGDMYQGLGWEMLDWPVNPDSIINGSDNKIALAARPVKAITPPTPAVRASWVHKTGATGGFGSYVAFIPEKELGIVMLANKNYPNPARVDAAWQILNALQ
#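 AmpC (5.3 nM in the dispensed reagent) in 20 mM phosphate pH 7.0 with 0.01% (detergent screen) or 0.0001% Triton X-100 was preincubated with compounds for 15 min at room temperature. Nitrocefin was then added from an 800 uM solution, and hydrolysis was followed at 480 nm.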
# SARS PLP yeast – qHTS of Yeast-based Assay for SARS-CoV PLP | Potency, µM (titrated, usually from 32.9 µM), for the others: top-dose activity, positive = growth rescue, actives largely listed as activators | AID 485353, 2010 | 0.19% of 330,000 active | S. cerevisiae expressing SARS-CoV PLpro, growth rescue; calls by dose curve; note: 0% is about no effect; nearly all actives have a fitted effect of over 55% in size
# Pf growth 96h – Primary qHTS for delayed death inhibitors of the malarial parasite plastid, 96 hour incubation; Potency, µM (series often up to 28.7 µM), without a hit: at the highest dose activity change, negative = inhibition, most hits filed as inhibitors; 6.9% of 320,000 active; P. falciparum luciferase reporter growth, 96 h; note: % is set by controls: 0 for no effect and ±100 for the full control effect
#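 Luminescence readout: decreased luciferase signal marks inhibited growth of reporter-expressing P. falciparum in infected red cells (2% hematocrit, 0.05% parasitemia final), exposed to compound two generations (96 h, 37 C, 5% CO2).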
# AmpC detergent – qHTS Inhibitors of AmpC Beta-Lactamase (assay with detergent) | P00811 | AmpC hydrolysis of nitrocefin, absorbance 480 nm, 0.01% Triton | Potency, µM (titrated, usually from 114 µM), without a hit: at the top dose activity change, negative = inhibition, most hits filed as inhibitors | 0.041% of 370,000 active | AID 485294, 2010;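 note: 0% = no-compound wells and -100% = no-enzyme wells; nearly all actives have a fitted effect of over 25% in size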
#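 20 mM phosphate pH 7.0 + 0.01% (detergent screen) or 0.0001% Triton X-100; 5.3 nM AmpC reagent; cpd preinc 15 min RT; nitrocefin (800 uM stock) to start; A480 q20 s × 4 min; Activity was normalised to no-enzyme and no-compound control wells.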
# Sm TGR block – qHTS Assay for the Inhibitors of Schistosoma Mansoni Peroxiredoxins; purified TGR, DTNB reduction, TNB absorbance 405 nm; Potency, µM (titrated, usually from 114 µM), inactives show top-dose activity change, negative = inhibition, usual class: inhibitors; 3% of 360,000 active; AID 485364, 2010; note: % is set by controls: 0 for no effect and ±100 for the full control effect; nearly all actives have a fitted effect of over 60% in size
#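 TGR 20 nM + NADPH 100 uM (dispensed conc.), cpd preinc 15 min RT; start with NADPH (500 uM addition) then DTNB (15 mM addition). Kinetic TNB absorbance, 405 nm filter. Four-parameter Hill fit across titration.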
# Pf growth 48h – Primary qHTS for delayed death inhibitors of the malarial parasite plastid, 48 hour incubation | P. falciparum luciferase growth in erythrocytes, 48 h | Potency, µM (series often up to 28.7 µM), for the others: at the top dose activity change, negative = inhibition, usual class: inhibitors | 5.9% of 310,000 active | AID 504832, 2011; note: % is set by controls: 0 for no effect and ±100 for the full control effect
#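 Growth was read as firefly luciferase luminescence after a 48 h, 37 C, 5% CO2 exposure of compounds to reporter-bearing P. falciparum cultures (0.1% parasitemia, 2% hematocrit final) in Albumax-supplemented RPMI 1640.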
# An asterisk follows results filed as active; ? = inconclusive; nt = not tested or not shown; ! = a repeat was not active; [ ] = another dose, or the depositor's remark. The list is not random: actives were taken first. Their share in the collection is about 12%. Unless noted, calls come from the whole dose curve; as a rule, active = well fitted curve in the direction sought with a large enough effect; inconclusive = small, poorly fitted or top-dose-only effect, or another doubt; inactive = no such curve, though single readings can be large; an effect the other way counts as inactive or inconclusive. Potency is the fitted concentration of half-maximal effect.
SMILES,AmpC inh no detg,SARS PLP yeast,Pf growth 96h,AmpC detergent,Sm TGR block,Pf growth 48h
CCOc1ccc(N=C2NN=C(c3cc(C)n(CC4CCCO4)c3C)CS2)cc1 (stereo unspecified),-6%[2.29 µM],0%,2.1µM*,-6%,-13%,?
O=C(OCc1ccccc1)/C(=C/c1cccc2ccccc12)NC(=O)c1ccccc1,-29%,22%,?,-10%,5%,6.6µM*
COc1cc(/C=C2\SC(=S)N(NS(=O)(=O)c3ccccc3)C2=O)cc(OC)c1OC,-44%,1%,4%,1%,-20%,9.3µM*
CCCCCCC(=O)N(O)C1CC(=O)N(c2ccc(F)cc2)C1=O (stereo unspecified),-29%,-6%,9.3µM*,-8%,0.63µM*,4.7µM*
c1ccc2oc(Cc3ccc(Cc4nc5ccccc5o4)cc3)nc2c1,-23%,-13%,13µM*,-2%,-12%,-26%
O=[N+]([O-])c1cccc(S(=O)(=O)Nc2nc3ccccc3nc2Nc2cccc(S(=O)(=O)N3CCCCC3)c2)c1,-30%,-6%,5.2µM*,-5%,-11%,15µM*
CCOc1ccccc1-c1nc(-c2ccc(NC(=O)Cc3ccccc3OC)cc2)no1,-33%,7%,3.7µM*,1%,-3%,13µM*
CCCNC(=O)CN(C)S(=O)(=O)c1c(C)cc(C)cc1C,-1%,-3%,10µM*,0%,-21%,7.4µM*
O=C(NCCc1ccc(C(F)(F)F)cc1)C1CCC(=O)N(CCCN2CCCC2=O)C1 (stereo unspecified),3%,-5%,15µM*,-14%,41%,0%
O=C(CCNS(=O)(=O)c1ccc(Br)cc1)NC1CCCCC1,2%,-1%,3%,4%,9%,?
O=C(Cn1nc(C(F)(F)F)c2c1CCCC2)NCCN1CCOCC1,1%,9%,15µM*,-4%,-16%,12µM*
O=C1CC(N2CCN(c3ccccc3)CC2)C(=O)N1c1ccc2c(c1)OCO2 (stereo unspecified),-5%[2.29 µM],-2%,380%,-2%,-16%,16%
CCN(CC)C(=O)C(=O)Nc1ccc(OC)c(Cl)c1,-30%,-2%,0%,-1%,-11%,17%
c1ccc(Nc2nc(NCC3CCCO3)c3ccccc3n2)cc1 (stereo unspecified),-16%,-3%,9%,-1%,-24%,?
CCCCc1nn2c(=O)cc(COC(=O)c3ccc(NC(=O)C(CC)CC)cc3)nc2s1,nt,nt,nt,16%,2%,nt
COc1cc(C(=O)NC2CCCCC2)ccc1OCc1ccc(Cl)cc1Cl,-18%,24%,17%,4%,6%,10%
COc1ccccc1C(=O)NCCC(=O)NCC1CCCCC1,-9%,-22%,nt,nt,nt,nt
Cc1ccc(-n2ncc3c(NC4CCCC4)ncnc32)cc1,nt,nt,nt,-5%,0%,nt
C=CCOc1cccc(C2c3c(oc4ccc(F)cc4c3=O)C(=O)N2CCCN2CCOCC2)c1 (stereo unspecified),86%,0%,6%,7%,?,12µM*
O=C(Nc1ccccc1Cc1ccccc1)c1oc2ccccc2c1COc1ccccc1,-28%,-5%,10µM*,-5%,-3%,?
CCOc1ccc2nc(SCC(=O)N3c4ccccc4Sc4ccccc43)sc2c1,-22%,1%,-11%,2%,-7%,3%
O=C(Cn1c(-c2cccs2)cc2ccccc21)N1CCN(c2ccc(F)cc2)CC1,nt,nt,nt,15%,5%,nt
OC(c1ccccc1)c1nc2ccccc2n1Cc1c(F)cccc1Cl (stereo unspecified),nt,nt,nt,20%,6%,nt
O=C(Nc1cccc(NC(=O)c2cccs2)c1)c1ccc(Br)o1,25µM*,-3%,29%,-7%,-28%,11%
CCOC(=O)N1CCC(NC(=O)C2CCN(S(=O)(=O)c3c(C)noc3C)CC2)CC1,7%,-1%,-16%,-3%,-20%,-3%
SMILES,AmpC inh no detg,SARS PLP yeast,Pf growth 96h,AmpC detergent,Sm TGR block,Pf growth 48h
CCN1C(=O)/C(=C\N2CCCCCC2)SC1=S,0%,0%,12µM*,?,-2%,?
COc1ccccc1OCCn1nnc2ccccc21,21%,3%,5%,-11%,-1%,37%
Cc1cc(S(=O)(=O)Nc2ccc(-c3ccc(N4CCCCCC4)nn3)cc2)c(C)cc1Cl,nt,nt,nt,13%,8%,nt
COc1ccc(NC(=O)COc2ccc(S(=O)(=O)NC3CCCCC3)cc2)cc1OC,nt,nt,nt,18%,0%,nt
CC(=O)Nc1ccc(C(=O)CSc2nnc3cc(C)c4ccccc4n23)cc1,nt,nt,nt,19%,0%,nt
CCOc1ccc(C(CC(=O)O)NC(=O)C(Sc2ccccc2)c2ccccc2)cc1 (stereo unspecified),-12%,-3%,0%,1%,22%,1%
Cc1cc(=O)n2nc(N3CCCC(C(=O)NC4CCCCC4C)C3)sc2n1 (stereo unspecified),-3%,-2%,-10%,?,7%,-9%
COc1cccc(-c2nn(-c3ccccc3)cc2CN(C)C(C)c2ccncn2)c1 (stereo unspecified),154%,0%,?,-9%,0%,?
CN1CC=C(c2c[nH]c3ccccc23)CC1,-18%,-14%,24%,?,0%,2.6µM*
CC(C)(C)NC[C@@H](O)COc1ccccc1C1CCCC1,nt,nt,2.3µM*,nt,nt,2.9µM*
CCOc1cc(-c2c(C#N)c(N)nc3c2CCCC3C)ccc1O (stereo unspecified),-24%,-11%,2.9µM*,-16%,-14%,-24%
CCCn1c(=NC(=O)CS(=O)(=O)c2ccccc2)sc2cc(S(C)(=O)=O)ccc21,-18%,-2%,?,0%,-6%,?
FC(F)(F)c1cccc(-n2cc(-c3ccccc3)[nH]c2=S)c1,-30%,1%,134%,0%,11%,12µM*
CCC(=O)NC(=S)Nc1ccc(N2CCOCC2)cc1,-9%,-1%,37%,1%,0%,81%
CNS(=O)(=O)c1ccc(NC(=O)c2cc(-c3ccncc3)nc3ccc(Cl)cc23)cc1,-2%,3%,44%,-3%,-3%,13µM*
COc1ccc(OCC(=O)NC2CC(=O)N(c3ccc4c(c3)OCCO4)C2)cc1 (stereo unspecified),nt,nt,nt,-1%,2%,nt
CCn1c(=O)cc(SCC(=O)NCCCN2CCN(c3ccccc3F)CC2)c2ccccc21,152%,-10%,?,-6%,-10%,12µM*
